From PubChem BioAssay
The list is not random: actives were taken first. Their share in the collection is about 9.2%.
SMN2 splice up = enhancers of SMN2 splice variant expression. Potency, µM (series often up to 46.1 µM), hits mostly activators. HEK293 SMN2-luciferase splicing reporter, luminescence, 30-36 h. hit rate 2.8% among 210,000. AID 1458; also: nearly all actives have a fitted effect of over 55% in size
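HEK293 cells carry an SMN2 […]–luciferase reporter in which exon 7 inclusion puts luciferase in frame. Cells were plated 10-12 h before compound addition, then incubated 30-36 h at 37C. ONE-Glo luminescence was read; sodium butyrate at 4.5 mM final served as control.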
ELG1 genotoxic = inducers of genotoxicity in HEK293T ELG1-luciferase cells; HEK293T ELG1-luciferase reporter, luminescence, 16 h; Potency, µM (top dose mostly 46 µM), most hits filed as activators; hit rate 1.3% among 330,000; AID 504466; also: nearly all actives have a fitted effect of over 60% in size
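DMSO vehicle served as control against compound-treated ELG1-luciferase HEK293T cells; exposure lasted 16 hr at 37 °C and 5% CO2, followed by ONE-Glo luminescence detection after 30 min.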
Rab9 prom act = activates the Rab9 promoter. Huh7 Rab9 promoter-luciferase reporter, luminescence, 24 h. Potency, µM (highest dose often 9.22 µM), usual class: activators. hit rate 2.8% among 320,000. AID 485297; also: nearly all actives have a fitted effect of over 60% in size
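Luminescence from Amplite-detected luciferase (10 minutes, ambient) reports Rab9 promoter activation. Before that, stable Rab9-luciferase Huh7 cells (1500/well, reduced-serum OP-MEM I plus 10% FBS) were exposed to compound for 24 hours at 37C.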
NPC1 prom act = NPC1 promoter activation; Huh7 NPC1 promoter luciferase reporter, 24 h; Potency, µM (highest dose often 9.22 µM), actives largely listed as activators; hit rate 2.4% among 320,000; also: nearly all actives have a fitted effect of over 60% in size
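Readout is luciferase luminescence, reflecting NPC1 promoter activation in stably transfected Huh7 cells after 24 h compound exposure at 37 °C in reduced-serum medium with 10% FBS.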
ELG1 repair inh = inhibitors of ELG1-dependent DNA repair in HEK293T cells; Potency, µM (series often up to 46.1 µM), most hits filed as inhibitors; hit rate 2.3% among 330,000; HEK293T ELG1-luciferase reporter, luminescence, 16 h; DNA damage induced by 5-fluorouridine; AID 504467; also: nearly all actives have a fitted effect of over 55% in size
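Reporter activity after DNA damage by 5-fluorouridine is monitored. Compound-treated cells incubate 16 hr at 37 °C, then ONE-Glo is added for 30 min before luminescence reading.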
FLuc modulator = counter-screen for miR-21 project: firefly luciferase inhibitors or activators; P08659; hit rate 6.9% among 360,000; Potency, µM (titrated, usually from 57.5 µM), usual class: inhibitors; purified FLuc, Km substrates, luminescence inhibition; also: nearly all actives have a fitted effect of over 55% in size
Target sequence (P08659 whole entry, looked up): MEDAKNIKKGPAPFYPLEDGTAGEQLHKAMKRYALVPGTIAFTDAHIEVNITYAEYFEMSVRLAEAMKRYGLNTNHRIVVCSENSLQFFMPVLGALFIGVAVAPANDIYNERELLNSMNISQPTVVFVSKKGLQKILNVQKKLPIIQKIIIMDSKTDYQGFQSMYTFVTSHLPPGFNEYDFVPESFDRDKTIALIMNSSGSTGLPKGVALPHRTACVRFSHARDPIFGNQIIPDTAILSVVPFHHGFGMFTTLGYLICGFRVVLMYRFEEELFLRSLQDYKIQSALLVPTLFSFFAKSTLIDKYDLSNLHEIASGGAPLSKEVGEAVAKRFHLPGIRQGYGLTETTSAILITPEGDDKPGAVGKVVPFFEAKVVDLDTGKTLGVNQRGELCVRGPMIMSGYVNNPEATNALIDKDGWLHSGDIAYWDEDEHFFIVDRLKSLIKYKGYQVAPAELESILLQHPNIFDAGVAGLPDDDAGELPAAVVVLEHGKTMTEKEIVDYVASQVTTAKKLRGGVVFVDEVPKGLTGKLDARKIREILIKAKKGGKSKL
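Purified P. pyralis luciferase (10nM final) with 10uM D-luciferin and 10uM ATP (Km levels) in 50mM Tris acetate pH 7.5, 10mM Mg acetate, 0.01% Tween-20, 0.05% BSA; qHTS 6-point titration, ~60 µM downward; luminescence read.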
A number is an active result; – = inactive; ? = inconclusive; · = not tested or not shown; [ ] = remark or other dose. Calls follow the shape of the dose curve; as a rule, active = well fitted curve in the direction sought with a large enough effect; inconclusive = small, poorly fitted or top-dose-only effect, or another doubt; inactive = no such curve, though single readings can be large; an effect the other way counts as inactive or inconclusive.

SMILES	SMN2 splice up	ELG1 genotoxic	Rab9 prom act	NPC1 prom act	ELG1 repair inh	FLuc modulator
O=C(Nc1ccc(Cl)cc1)Nc1ccccc1C(=O)O	12.6µM	?	0.447µM	0.355µM	?	0.477µM
Cc1cccc(N=N/C(=C\O)C(=O)c2cccs2)c1	–	–	–	–	21µM	?
Nc1nc(NCCO)nc(N2CCCCCC2)c1[N+](=O)[O-]	·	–	–	–	–	–
Cc1ccc(-c2csc(NC(=O)c3ccco3)n2)cc1C	·	?	4µM	2.2µM	?	8.5µM
COc1cc(OC)c(-n2cc(-c3ccc(OC)c(OC)c3)[nH]c2=S)cc1Cl	·	–	–	–	–	–
CCOc1ccc(S(=O)(=O)NC(C)(C)C)cc1-c1nc2c(C(C)(C)C)nn(C)c2c(=O)[nH]1	–	–	–	–	12µM	–
C/C=C/C(=O)OCC(=O)Nc1ccc(SC(F)F)cc1	–	–	–	–	–	17µM
CCCCC(=O)OCc1nc2ccccc2s1	–	–	–	–	?	21.3µM
Cc1cccc(NC(=O)CSc2nnc3[nH]c(=O)cc(-c4ccccc4)n23)c1C	·	·	·	·	·	3µM
O=C(CCN1C(=O)/C(=C\c2ccccc2F)SC1=S)Nc1ccc(C(=O)O)c(O)c1	·	–	–	–	–	5.4µM
COc1ccc(Oc2nc3c(c(=O)n(C)c(=O)n3C)n2C)cc1	·	–	–	–	9.2µM	–
COC(=O)c1nnn(-c2nc(N(C)C)nc(N(C)C)n2)c1C	–	–	–	–	–	–
CCn1c(SCC(=O)Nc2nc3ccccc3s2)nnc1-c1ccc(Br)cc1	–	–	–	–	–	–
O=C(O)C1CCC(Cn2c(SCc3cc(=O)n4ccccc4n3)nc3ccsc3c2=O)CC1 (stereo not given)	–	–	–	–	–	–
CCN(CC)C(=O)CSc1nc2cc(S(=O)(=O)N3CCOCC3)ccc2n1CC	·	–	–	–	–	–
c1ccc(-c2onc(-c3ccco3)c2-c2ccc3[nH]ccc3c2)cc1	·	–	–	–	–	19µM
Cn1nnc2cc(C(=O)Nc3ccc4ccccc4c3)ccc21	3.16µM	2.31µM	0.398µM	0.891µM	?	1.9µM
O=C(CN1C(=O)c2ccccc2S1(=O)=O)N1CCN(c2ccccc2F)CC1	–	–	–	–	?	?
S=C(NCCc1ccccc1)NCCc1ccccc1	13µM	?	4.5µM	4.5µM	?	15µM
COc1cc(NC(=O)C2=CC(c3ccc(F)cc3)=NS(=O)(=O)N2C)cc(OC)c1OC	·	·	·	·	·	1.35µM
Cc1ccc(NC(=O)c2nsc(Cl)c2Cl)cc1	·	?	2.82µM	3.55µM	?	1.69µM
O=C(OCC1CC(c2ccccn2)=NO1)c1ccc(Br)cc1 (stereo not given)	–	–	–	–	?	17µM
CCC1CCCCN1C(=O)CSc1nnc(-c2c[nH]c3ccccc23)o1 (stereo not given)	–	–	–	–	?	?
C/C=C/C(=O)Nc1nnc(C2CCCCC2)s1	·	–	–	–	–	27µM
CC(=O)Cn1cnc2c(sc3nc(C)cc(C)c32)c1=O	·	?	–	–	?	15µM
SMILES	SMN2 splice up	ELG1 genotoxic	Rab9 prom act	NPC1 prom act	ELG1 repair inh	FLuc modulator
Cc1cc2ccccc2n1CCNC(=O)c1ccc(Br)cc1	–	·	·	·	·	?
Cc1cccn2c(=O)c3cc(C(=O)NCCc4ccccc4)c(=N)n(Cc4ccco4)c3nc12	·	–	–	–	15µM	–
COc1ccc(-c2noc(-c3ccc(NCCc4ccccc4)c([N+](=O)[O-])c3)n2)cc1	·	·	·	·	·	–
CCCSCCCNC(=O)c1ccc2c(c1)sc1nc(-c3ccc(OCC)cc3)cn12	·	·	·	·	·	–
CC(C)=CC(=O)Nc1nnc(C(C)C)s1	11µM	?	2.5µM	3.2µM	?	12µM
O=C(Nc1ccc(CN2CCCCC2)cc1)c1ccc2c(c1)OCO2	–	?	–	–	?	?
COc1ccc([C@]23Cc4cc(C#N)ccc4C(O2)c2c(c4ccc(OC)cc4oc2=O)O3)cc1	·	·	–[1.84 µM]	–[1.84 µM]	·	–[11.5 µM]
COc1ccc(NC(=O)c2ccc(S(=O)(=O)N(C)C)cc2)cc1	·	–	–	–	–	–
COc1ccc(-c2csc(NC(=O)c3ccccc3NS(=O)(=O)c3ccc(C)cc3)n2)cc1	–	–	–	–	13µM	?
COc1ccc(C(=O)Nc2nc3n(n2)C(c2ccc(F)cc2)C=C(c2ccc(Cl)cc2)N3)cc1 (stereo not given)	·	·	·	·	·	–
Oc1ccccc1C=Nc1ccccc1-c1nc2ccccc2[nH]1	32µM	?	?	?	?	?
